High-throughput results as filed in PubChem.
NALP1 inh: NALP1 inflammasome inhibitors in reconstituted yeast, colorimetric, S. cerevisiae, triplicate retest. S. cerevisiae NALP1/ASC/caspase-1 growth, X-gal OD620, 72 h. inhibition, % at 10 µM. 280,000 tested, 0.61% active. AID 2071, 2009; in the data active means inhibition mostly above about 24%, no sharp cut-off; inactive means mostly below about 32%
NLRP3 yeast inh: NALP3 inflammasome inhibitors in reconstituted yeast, primary screen, luminescence, uHTS; Yeast reconstituted NLRP3/ASC/caspase-1, beta-gal luminescence, 24 h; inhibition, % at 10 µM; 330,000 tested, 0.39% active; AID 2825, 2010;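 active means inhibition of 50% or more; inactive means inhibition below 50%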;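 further: plate controls were induced DMSO wells for no effect and uninduced yeast grown without galactose for full effect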
PolyA inhibitor: polyadenylation inhibitors in yeast reporter cells, primary screen, luminescence, S. cerevisiae; S. cerevisiae SKY197-pL101 polyadenylation reporter, beta-gal luminescence; efflux-impaired pdr1/pdr3 knockout yeast; score 100 = 6 SD above DMSO; activity score, % at 12 µM; 300,000 tested, 0.02% active; AID 1875, 2009;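 active means lowest replicate activity score at least 50, where 100 means six control SD above control mean; inconclusive means lowest score under 50 but half or more replicates reach 50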;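 further: yeast exposed to compound for 9 h at 30 °C; higher score means more reporter readthrough which indicates perturbed polyadenylation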
SUMO Mot1 rescue: yeast Mot1-301 growth rescue at high temperature, primary screen, SUMOylation pathway inhibitor project, S. cerevisiae, ATP luminescence, 38.5C | S. cerevisiae Mot1-301 growth rescue; percent above DMSO median, 100 means doubled | growth rescue, % at 18.8 µM | 320,000 tested, 1% active;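 active means every valid replicate shows activation above 250% relative to neutral control wells; inactive means the rest, any valid replicate at or below 250%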;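 further: OY570 slx delta 5 strain wells were the positive control but not used for scaling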
Mot1 SUMO dose: growth restoration of Mot1-301 yeast on galactose, dose response, SUMO pathway inhibitor project, whole organism, S. cerevisiae, ATP luminescence, cherry-picked samples; shares compounds with SUMO Mot1 rescue; growth activity, percent, % at 42 µM; S. cerevisiae Mot1-301 galactose growth, 24 h; -100 = growth of slx-deleted rescue strain; 2,300 tested, under 10 active;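 active means Signal drops as the depositor expects, and the fitted half-maximal dose is no more than ten times the top valid tested dose; inconclusive means Poor fit, or a flat curve whose signal drops by 30% to 70%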;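 further: more negative values mean stronger growth rescue toward the control strain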
Starred values were filed as active, the others as inactive; ? = inconclusive; nt = no result shown; + = active, no number; [ ] = another dose, or the depositor's remark. Compounds with a hit are over-represented: about 1.8% of the library has one in this group of screens.

SMILES	NALP1 inh	NLRP3 yeast inh	PolyA inhibitor	SUMO Mot1 rescue	Mot1 SUMO dose
O=C(Nc1ccccc1)NC1(C(=O)N2CCN(C(=O)c3ccco3)CC2)CCCCC1	21	16	6	nt	nt
COc1ccc(N=C2S/C(=C\c3ccc(Cl)c([N+](=O)[O-])c3)C(=O)N2CCN(C)C)cc1	41	27	3	60	nt
Cc1cc2ccccn2c1C(=O)c1ccc(Cl)cc1	14	15	8	4	nt
COc1ccc(N2CC(C(=O)N3CCc4ccccc43)CC2=O)cc1 (stereo unspecified)	3	15	11	450*	0
O=C(NC1CCCC1)C(c1cccs1)N(C(=O)c1ccno1)c1ccccc1 (stereo unspecified)	nt	9	-3	815*	0
O=C(COc1ccccc1O)NNc1ccccc1	nt	12	-3	97	nt
Cc1c(OC(C)C(=O)N2C[C@H]3C[C@@H](C2)c2cccc(=O)n2C3)ccc2c3c(c(=O)oc12)CCCC3 (stereo partly specified)	5	8	4	684*	1
Cn1c(SCC(=O)Nc2cccc(C(=O)O)c2)nnc1-c1cc2cc(Br)ccc2o1	-6	13	3	-6	nt
O=C(Nc1ccc(Cl)cc1Cl)c1ccc2c(c1)OCCO2	nt	23	nt	0	nt
COc1cc(/C=C(\NC(=O)c2ccccc2)C(=O)Nc2nccs2)ccc1OC(C)=O	21	-3	-6	395*	0
CC(=O)Nc1ccc(OCc2cccc3ccccc23)cc1	29*	32	5	3	nt
S=C(Nc1ccccc1Cl)N1CCOCC1	32	13	8	651*	1
CCOC(=O)CNC(=O)c1c(C)nn(C)c1Cl	13	11	6	669*	1
Cc1ccc2c(c1)CCCN2C(=O)c1cccs1	nt	36	-28	-7	nt
Cc1nc(N2CCN(c3ccccn3)CC2)c2c(C)c(C(=O)N3CCN(c4ccccc4F)CC3)sc2n1	4	nt	-21	427*	0
Cc1cc(C)nc(Sc2ccc([N+](=O)[O-])cc2[N+](=O)[O-])n1	2	-1	-8	-27	nt
Nc1ccc(S(=O)(=O)NNC(=O)C(=O)NNc2ccccc2)cc1	30	13	-1	405*	0
N#Cc1c(Cn2cncn2)nc(=O)n(-c2ccc(Cl)cc2)c1N	22	21	0	+	0
Cc1ccc(NC(=O)CCS(=O)(=O)c2ccc3nc(C)sc3c2)cc1	-1	5	17	524*	0
COc1ccc(NC(=O)CSc2nccc(C)n2)cc1	0	25	-7	+	0
Cn1c(CSc2nc3ccccc3s2)nnc1SCC(=O)NCCN1CCOCC1	12	-6	4	913*	0
Cc1cccc(N2CCN(C(=O)C3CCN(S(=O)(=O)N4CCOCC4)CC3)CC2C)c1 (stereo unspecified)	10	8	-4	-2	nt
Cc1c(C(=O)NC(=S)Nc2ccccc2N2CCCC2)cccc1[N+](=O)[O-]	11	21	5	426*	0
CN1C(=O)/C(=C/c2ccc(OCc3ccccc3F)cc2)NC1=S	9	6	-25	375*	0
Cc1nc2ccc(S(=O)(=O)NC(CC(C)C)C(=O)O)cc2s1 (stereo unspecified)	1	1	15	+	0
SMILES	NALP1 inh	NLRP3 yeast inh	PolyA inhibitor	SUMO Mot1 rescue	Mot1 SUMO dose
COc1cc(NC(=S)N2CCN(C(=O)c3ccco3)CC2)c(OC)cc1Cl	16	3	-4	nt	nt
C/C(=N\Nc1nc2ccccc2[nH]1)c1ccc([N+](=O)[O-])cc1	nt	21	-5	-14	nt
CCOc1ccccc1NC(=O)C1C2C=CC(C2)C1C(=O)O (stereo unspecified)	12	-5	7	13	nt
CC(C)N1CCC(N2CCN(Cc3cnc(-c4ccccc4)s3)CC2CCO)CC1 (stereo unspecified)	-5	-6	-8	2	nt
Cc1ccc(/C=N/NC(=O)NC23CC4CC(CC(C4)C2)C3)o1	16	-2	-8	743*	-1
CCc1ccc(-c2nc(SCC(=O)N3CCOCC3)n[nH]2)cc1	-3	-30	7	527*	1
c1ccc(C(c2ccccc2)N2CCN(C(c3ccccn3)c3nnnn3C3CCCC3)CC2)cc1 (stereo unspecified)	11	6	10	+	0
Cc1c(NC(=O)c2ccccc2NC(=O)COc2ccccc2)cccc1C(=O)O	5	5	7	-5	nt
C=CCNC(=S)NC1CC(C)(C)NC(C)(C)C1	25	9	4	0	nt
Cc1ccc(S(=O)(=O)NNC(=S)NCCc2ccccc2)cc1	3	-1	16	-1	nt
COc1ccc2c(c1)OC[C@H]1[C@H]2N2C(=O)c3cc(F)ccc3NC(=O)[C@@]2(C)[C@H]1c1ccccc1	nt	8	nt	+	0
O=C(NCC1CCCO1)c1nn2c(C(F)(F)F)cc(-c3ccco3)nc2c1Cl (stereo unspecified)	10	1	18	-1	nt
CC1Cc2ccccc2N1C(=O)CNc1cccc(S(=O)(=O)N2CCCC2)c1 (stereo unspecified)	6	-1	-3	+	0
CCOC(=O)N1CCN(c2cc3[nH]c(=S)[nH]c3cc2F)CC1	nt	6	2	400*	0
Cc1cc(C)n(/C(=C\N(C)C)C(=O)c2ccc(Cl)cc2)n1	16	30	6	-22	nt
O=C1/C(=C/c2cccnc2)Oc2cc(OS(=O)(=O)c3ccc(Cl)cc3)ccc21	41*	15	31	-11	nt
O=C(Nc1ccc2c(c1)oc1ccc(S(=O)(=O)N3CCCC3)cc12)C1CC1	21	13	-16	2	nt
COc1cc(C)nc(NCc2ccccc2)n1	36	-2	-19	-11	nt
COc1ccc(Cc2nnc(SCC(=O)c3c(N)n(C4CC4)c(=O)[nH]c3=O)o2)cc1	nt	5	nt	0	nt
Fc1ccc(Nc2nc(N3CCOCC3)c3ccccc3n2)cc1	14	23	-11	88	nt
Nc1c(-c2ccccc2)c(CN2CCOCC2)nn1-c1ccccc1	15	-12	12	75	nt
COc1cc2c(cc1NC(=O)c1cccnc1)oc1ccccc12	2	28	-11	555*	-1
COc1ccc(-c2cc(CC3(C(=O)O)CCN(C(=O)OC(C)(C)C)CC3)on2)c(OC)c1	10	-3	17	381*	1
COc1ccc(OC)c(NC(=O)CCN2CCN(Cc3ccccc3)CC2)c1	11	15	14	-3	nt
